# Measured values: the supplement of paper PMC8728848
# This excerpt belongs to a sample that is enriched for the strongest signals.
# B1: PX15618B-bfa-464-25-464 (Bacteroides fragilis) (protein)
# chain: DQEPPLYVNENDIFTSPTRIEATLNGLYAAIKNTGTKSLMGGKSYLVFDNRGDDVINISNNLVTLFNTYNMNVGITDAENADTWTYAYLAINKVNTFLQSLEGAREVAGENYDRYVQEAKFVRALAYYYLNNLYPTPYSVNPDAKSVPLRLTAEAGTENNNMPRSTVKQIYEHILSDLENISALDTEVNTYTGVTHATQAAANMLKMRVYMAMNEWDKAITAGELVTGYSLPEDVTLIYKAPYFSQESIFSLPMADTNIPNTQQSLAEYYYDGKIMLIDTKSGIMSKPDYSLATDKRIIAFKGEKDLLMKFTDAKTKLQWVPIFRYAETLLDLAECYANKAGGEATAKSLLKQVRGRSVDAATDPLNIDNLSGDALKEAIYNEKRLEFIGEGIRGIDIMRRGEHFIKVGENETINVGPSDEKYTWPIPQVELLLNKDINK
# How the values were obtained:
# Experiment in all cases: glycan array binding signal (z-score within array); higher = stronger binding
# Details in all cases: glycan notation: IUPAC condensed, linker removed
# [1] = biological target: Fuc(a1-2)Gal(b1-3)GalNAc
# Outline: (§1)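 Glycan array binding is given as a within-array Z-score, which can be read as non-binding when negative. The arrays, 3228 of them, came from the Consortium for Functional Glycomics database and were retained only where the protein sequence was available. Z-scores were averaged across arrays of the same protein sequence at different concentrations or buffers and across linkers.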
# [2] = biological target: Fuc(a1-2)Gal(b1-3)GlcNAc(b1-3)[Fuc(a1-2)Gal(b1-3)GlcNAc(b1-6)]GalNAc
# Outline: as §1
# [3] = biological target: Fuc(a1-2)Gal(b1-3)[Fuc(a1-4)]GlcNAc(b1-3)[Fuc(a1-3)[Gal(b1-4)]GlcNAc(b1-6)]Gal(b1-4)Glc
# Outline: as §1
# [4] = biological target: Fuc(a1-2)Gal(b1-4)GlcNAc(b1-2)Man(a1-3)[Fuc(a1-2)Gal(b1-4)GlcNAc(b1-2)Man(a1-6)]Man(b1-4)GlcNAc(b1-4)GlcNAc
# Outline: as §1
# [5] = biological target: Fuc(a1-2)Gal(b1-4)GlcNAc(b1-3)Gal(b1-4)GlcNAc(b1-3)Gal(b1-4)GlcNAc
# Outline: as §1
# [6] = biological target: Fuc(a1-2)Gal(b1-4)[Fuc(a1-3)]GlcNAc(b1-2)[Fuc(a1-2)Gal(b1-4)[Fuc(a1-3)]GlcNAc(b1-4)]Man(a1-3)[Fuc(a1-2)Gal(b1-4)[Fuc(a1-3)]GlcNAc(b1-2)Man(a1-6)]Man(b1-4)GlcNAc(b1-4)GlcNAc
# Outline: as §1
# [7] = biological target: Fuc(a1-2)[Gal(a1-3)]Gal(b1-4)GlcNAc(b1-2)Man(a1-3)[Fuc(a1-2)[Gal(a1-3)]Gal(b1-4)GlcNAc(b1-2)Man(a1-6)]Man(b1-4)GlcNAc(b1-4)GlcNAc
# Outline: as §1
# [8] = biological target: Fuc(a1-2)[Gal(a1-3)]Gal(b1-4)GlcNAc(b1-2)Man(a1-3)[Fuc(a1-2)[Gal(a1-3)]Gal(b1-4)GlcNAc(b1-2)Man(a1-6)]Man(b1-4)GlcNAc(b1-4)[Fuc(a1-6)]GlcNAc
# Outline: as §1
# [9] = biological target: Fuc(a1-2)[GalNAc(a1-3)]Gal(b1-3)GlcNAc
# Outline: as §1
# [10] = biological target: Fuc(a1-2)[GalNAc(a1-3)]Gal(b1-3)GlcNAc(b1-2)Man(a1-3)[Fuc(a1-2)[GalNAc(a1-3)]Gal(b1-3)GlcNAc(b1-2)Man(a1-6)]Man(b1-4)GlcNAc(b1-4)GlcNAc
# Outline: as §1
# [11] = biological target: Fuc(a1-2)[GalNAc(a1-3)]Gal(b1-3)GlcNAc(b1-2)Man(a1-3)[Fuc(a1-2)[GalNAc(a1-3)]Gal(b1-3)GlcNAc(b1-2)Man(a1-6)]Man(b1-4)GlcNAc(b1-4)[Fuc(a1-6)]GlcNAc
# Outline: as §1
# [12] = biological target: Fuc(a1-2)[GalNAc(a1-3)]Gal(b1-4)[Fuc(a1-3)]GlcNAc(b1-3)GalNAc
# Outline: as §1
# [13] = biological target: Fuc(a1-3)[GalNAc(b1-4)]GlcNAc
# Outline: as §1
# [14] = biological target: Gal(a1-3)Gal
# Outline: as §1
# [15] = biological target: Gal(a1-4)Gal(b1-4)Glc
# Outline: as §1
# [16] = biological target: Gal(a1-4)Gal(b1-4)GlcNAc(b1-2)Man(a1-3)[Gal(a1-4)Gal(b1-4)GlcNAc(b1-2)Man(a1-6)]Man(b1-4)GlcNAc(b1-4)GlcNAc
# Outline: as §1
# [17] = biological target: Gal(b1-3)Gal
# Outline: as §1
# [18] = biological target: Gal(b1-3)GlcNAc
# Outline: as §1
# [19] = biological target: Gal(b1-3)GlcNAc(b1-3)Gal(b1-4)GlcNAc(b1-2)Man(a1-3)[Gal(b1-3)GlcNAc(b1-3)Gal(b1-4)GlcNAc(b1-2)Man(a1-6)]Man(b1-4)GlcNAc(b1-4)GlcNAc
# Outline: as §1
# [20] = biological target: Gal(b1-3)[Fuc(a1-4)]GlcNAc(b1-2)Man(a1-3)[Gal(b1-3)[Fuc(a1-4)]GlcNAc(b1-2)Man(a1-6)]Man(b1-4)GlcNAc(b1-4)[Fuc(a1-6)]GlcNAc
# Outline: as §1
# [21] = biological target: Gal(b1-3)[Neu5Ac(b2-6)]GalNAc
# Outline: as §1
# [22] = biological target: Gal(b1-4)GlcNAc(b1-2)Man(a1-6)[Man(a1-3)]Man(b1-4)GlcNAc(b1-4)GlcNAc
# Outline: as §1
# [23] = biological target: Gal(b1-4)GlcNAc(b1-2)[Gal(b1-4)GlcNAc(b1-4)]Man(a1-3)[Gal(b1-4)GlcNAc(b1-2)Man(a1-6)]Man(b1-4)GlcNAc(b1-4)GlcNAc
# Outline: as §1
# [24] = biological target: Gal(b1-4)GlcNAc(b1-2)[Gal(b1-4)GlcNAc(b1-6)]Man(a1-6)[Gal(b1-4)GlcNAc(b1-2)Man(a1-3)]Man(b1-4)GlcNAc(b1-4)GlcNAc
# Outline: as §1
# [25] = biological target: Gal(b1-4)GlcNAc(b1-3)Gal(b1-3)GalNAc
# Outline: as §1
# [26] = biological target: Gal(b1-4)GlcNAc(b1-3)Gal(b1-4)GlcNAc(b1-3)Gal(b1-4)GlcNAc(b1-3)Gal(b1-4)GlcNAc(b1-3)Gal(b1-4)GlcNAc(b1-2)[Gal(b1-4)GlcNAc(b1-3)Gal(b1-4)GlcNAc(b1-3)Gal(b1-4)GlcNAc(b1-3)Gal(b1-4)GlcNAc(b1-3)Gal(b1-4)GlcNAc(b1-6)]Man(a1-6)[Gal(b1-4)GlcNAc(b1-3)Gal(b1-4)GlcNAc(b1-3)Gal(b1-4)GlcNAc(b1-3)Gal(b1-4)GlcNAc(b1-3)Gal(b1-4)GlcNAc(b1-2)Man(a1-3)]Man(b1-4)GlcNAc(b1-4)[Fuc(a1-6)]GlcNAc
# Outline: as §1
# [27] = biological target: Gal(b1-4)GlcNAc(b1-6)Gal(b1-4)GlcNAc
# Outline: as §1
# [28] = biological target: Gal(b1-4)GlcNAc6P
# Outline: as §1
# [29] = biological target: Gal3S(b1-4)GlcNAc
# Outline: as §1
# [30] = biological target: Gal4S6S(b1-4)GlcNAc
# Outline: as §1
# [31] = biological target: GalNAc(a1-3)GalNAc
# Outline: as §1
# [32] = biological target: GalNAc(a1-3)GalNAc(b1-3)Gal(a1-4)Gal(b1-4)GlcNAc
# Outline: as §1
# [33] = biological target: Glc(b1-4)Glc
# Outline: as §1
# [34] = biological target: GlcNAc(a1-4)Gal(b1-4)GlcNAc
# Outline: as §1
# [35] = biological target: GlcNAc(a1-4)Gal(b1-4)GlcNAc(b1-3)Gal(b1-4)GlcNAc
# Outline: as §1
# [36] = biological target: GlcNAc(b1-2)[GlcNAc(b1-4)]Man(a1-3)[GlcNAc(b1-4)][GlcNAc(b1-2)[GlcNAc(b1-6)]Man(a1-6)]Man(b1-4)GlcNAc(b1-4)[Fuc(a1-6)]GlcNAc
# Outline: as §1
# [37] = biological target: GlcNAc(b1-2)[GlcNAc(b1-6)]Man(a1-6)[GlcNAc(b1-2)Man(a1-3)]Man(b1-4)GlcNAc(b1-4)[Fuc(a1-6)]GlcNAc
# Outline: as §1
# [38] = biological target: GlcNAc(b1-4)Gal(b1-4)GlcNAc
# Outline: as §1
# [39] = biological target: GlcNAc(b1-6)Gal(b1-4)GlcNAc
# Outline: as §1
# [40] = biological target: Man(a1-6)Man
# Outline: as §1
# [41] = biological target: Neu5Ac(a2-3)Gal(b1-3)GlcNAc(b1-2)Man(a1-3)[GlcNAc(b1-4)][Neu5Ac(a2-3)Gal(b1-3)GlcNAc(b1-2)Man(a1-6)]Man(b1-4)GlcNAc(b1-4)GlcNAc
# Outline: as §1
# [42] = biological target: Neu5Ac(a2-3)Gal(b1-3)GlcNAc6S
# Outline: as §1
# [43] = biological target: Neu5Ac(a2-3)Gal(b1-4)GlcNAc(b1-3)Gal(b1-4)GlcNAc(b1-3)Gal(b1-4)GlcNAc(b1-2)Man(a1-3)[Neu5Ac(a2-3)Gal(b1-4)GlcNAc(b1-3)Gal(b1-4)GlcNAc(b1-3)Gal(b1-4)GlcNAc(b1-2)Man(a1-6)]GalNAc
# Outline: as §1
# [44] = biological target: Neu5Ac(a2-3)Gal(b1-4)GlcNAc(b1-3)Gal(b1-4)GlcNAc(b1-3)[Neu5Ac(a2-3)Gal(b1-4)GlcNAc(b1-3)Gal(b1-4)GlcNAc(b1-6)]GalNAc
# Outline: as §1
# [45] = biological target: Neu5Ac(a2-3)Gal6S(b1-4)GlcNAc
# Outline: as §1
# [46] = biological target: Neu5Ac(a2-3)[GalNAc(b1-4)]Gal(b1-4)GlcNAc(b1-3)GalNAc
# Outline: as §1
# [47] = biological target: Neu5Ac(a2-6)Gal(b1-4)GlcNAc(b1-6)[Gal(b1-3)]GalNAc
# Outline: as §1
# [48] = biological target: Neu5Ac(a2-8)Neu5Ac(a2-3)Gal(b1-4)GlcNAc
# Outline: as §1
# [49] = biological target: Neu5Ac9Ac(a2-3)Gal(b1-4)GlcNAc
# Outline: as §1
binder,measurement,setting,value
B1,glycan array binding signal (z-score),[1],-0.355
same,glycan array binding signal (z-score),[2],1.41
same,glycan array binding signal (z-score),[3],-0.516
same,glycan array binding signal (z-score),[4],8.2
same,glycan array binding signal (z-score),[5],0.251
same,glycan array binding signal (z-score),[6],4.25
same,glycan array binding signal (z-score),[7],1.41
same,glycan array binding signal (z-score),[8],-0.101
same,glycan array binding signal (z-score),[9],-0.308
same,glycan array binding signal (z-score),[10],0.241
same,glycan array binding signal (z-score),[11],0.028
same,glycan array binding signal (z-score),[12],0.311
same,glycan array binding signal (z-score),[13],1.31
same,glycan array binding signal (z-score),[14],0.348
same,glycan array binding signal (z-score),[15],0.822
same,glycan array binding signal (z-score),[16],-0.514
same,glycan array binding signal (z-score),[17],0.33
same,glycan array binding signal (z-score),[18],1.37
same,glycan array binding signal (z-score),[19],-0.678
same,glycan array binding signal (z-score),[20],0.153
same,glycan array binding signal (z-score),[21],-0.017
same,glycan array binding signal (z-score),[22],0.248
same,glycan array binding signal (z-score),[23],0.511
same,glycan array binding signal (z-score),[24],2.66
same,glycan array binding signal (z-score),[25],-0.13
same,glycan array binding signal (z-score),[26],19.3
same,glycan array binding signal (z-score),[27],0.086
same,glycan array binding signal (z-score),[28],-0.626
same,glycan array binding signal (z-score),[29],-0.305
same,glycan array binding signal (z-score),[30],-0.852
same,glycan array binding signal (z-score),[31],-0.504
same,glycan array binding signal (z-score),[32],-0.273
same,glycan array binding signal (z-score),[33],-0.138
same,glycan array binding signal (z-score),[34],-0.125
same,glycan array binding signal (z-score),[35],-0.455
same,glycan array binding signal (z-score),[36],0.399
same,glycan array binding signal (z-score),[37],0.701
same,glycan array binding signal (z-score),[38],1.25
same,glycan array binding signal (z-score),[39],-0.393
same,glycan array binding signal (z-score),[40],0.302
same,glycan array binding signal (z-score),[41],0.609
same,glycan array binding signal (z-score),[42],-0.374
same,glycan array binding signal (z-score),[43],3.29
same,glycan array binding signal (z-score),[44],0.164
same,glycan array binding signal (z-score),[45],-0.187
same,glycan array binding signal (z-score),[46],0.625
same,glycan array binding signal (z-score),[47],1.16
same,glycan array binding signal (z-score),[48],-0.48
same,glycan array binding signal (z-score),[49],0.409
